Results on 29 molecules are retold here after ChEMBL document CHEMBL1157539, “Thousands of chemical starting points for antimalarial lead identification” (Nature, 2010).

What all share (type): functional
In test [1] the test system is Plasmodium falciparum. The experiment in a line: GSK_TCMDC: Inhibition of Plasmodium falciparum 3D7 in whole red blood cells, using parasite LDH activity as an index of growth. Test compounds present at 2uM.
Test [2] concerns Plasmodium falciparum. Put plainly: GSK_TCMDC: Inhibition of Plasmodium falciparum Dd2 in whole red blood cells, using parasite LDH activity as an index of growth. Test compounds present at 2uM.
Test [3] deals with HepG2. The experiment in a line: GSK_TCMDC: Percent inhibition of human HepG2 cell line. Test compounds present at 10uM.

Molecules are shown by their SMILES. Values joined by “and” are separate entries in the source; they are usually repeats but may differ in a detail not shown here. Equal entries are not always repeated.

Usually Inhibition stands for the relative decrease from the control value, in per cent. As for `COc1ccc(CCNCc2ccc3c(C)cc(N)nc3c2)cc1`, the Inhibition in test [1] is listed as 100%; in test [2] it was 69%; in test [3], 12%.

Turning to `CN1CC(c2ccc(Cl)c(Cl)c2)OC1=N.I` (stereo unspecified), the results for the Inhibition in test [1] and in test [2] were 99% and 3%, respectively.

`Cc1ccc(CC(C)NCC(O)c2cccc(Br)c2)cc1` (stereo unspecified): the Inhibition in test [1] was 99%; in test [2], 97%; in test [3] it was 7%.

In the case of `Cc1ccc(CC(C)NCC(O)c2cccc(C(F)(F)F)c2)c(C)c1.Cl` (stereo unspecified), the Inhibition stood at 99% in test [1], 99% in test [2] and 3% in test [3].

On to `O=C(Nc1ccc(Oc2ccccc2)cc1)N1CCC(CN2CCC(c3c[nH]c4ccccc34)CC2)CC1`, for which the Inhibition came to 100% in test [1], 59% in test [2] and 53% in test [3].

For `COC(=O)c1ccc(CC(C)NCC(O)c2ccccc2Cl)cc1` (stereo unspecified), the results for the Inhibition in test [1], in test [2] and in test [3] were 94%, 55% and 1%, respectively.

As to `CCCCCc1cc(O)c2c3c(c(=O)oc2c1)CN(C)CC3`, the Inhibition in test [1] is 100%; in test [2], 99%; in test [3] it was 4%.

As for `CO[C@@H]1C[C@@H](C(=O)Nc2ccccc2)N(c2ccc(C#N)c3ccccc23)C1`, the Inhibition in test [1] is 98%; in test [2], 100%; in test [3], 7%.

With `CC(Cc1ccc(OCc2ccccc2)c(Cl)c1)NCC(O)c1cccc(C(F)(F)F)c1` (stereo unspecified), the Inhibition amounted to 97% in test [1], 95% in test [2] and 0% in test [3].

As for `CN1CC=C(c2c[nH]c3ccc(Oc4ccccc4)cc23)CC1.O=C(O)C(=O)O`, the Inhibition was 98% in test [1], 98% in test [2] and 40% in test [3].

Turning to `COC(=O)c1ccc(CC(C)NCC(O)c2cccc(C(F)(F)F)c2)cc1F.Cl` (stereo unspecified), the Inhibition is 82% in test [1], 47% in test [2] and 1% in test [3].

`N#Cc1ccc(N(CCCO)Cc2ccccc2C(F)(F)F)cc1C(F)(F)F`: the values for the Inhibition in test [1], in test [2] and in test [3] were 91%, 23% and 7%, respectively.

As for `CC[C@H]1CN2CC[C@H]1C[C@H]2[C@H](O)c1cc(-c2ccc(F)cc2)nc2ccc(OC)cc12.Cl`, the Inhibition amounted to 99% in test [1], 98% in test [2] and 34% in test [3].

Take `Oc1ccccc1CNCC(O)c1cc(C(F)(F)F)cc(C(F)(F)F)c1` (stereo unspecified): the Inhibition in test [1] stood at 99%; in test [2], 100%; in test [3] it was 15%.

Regarding `O=C(Nc1ccc(Oc2ccccc2)cc1)NC1CCC(CN2CCC(c3c[nH]c4ccccc34)CC2)CC1` (stereo unspecified), the Inhibition in test [1] is listed as 100%; in test [2], 97%; in test [3] it was 55%.

For the molecule `C/C=C1\CN2CC[C@H]1C[C@@H]2[C@@H](O)c1ccnc2ccc(O)cc12`, the results for the Inhibition in test [1], in test [2] and in test [3] were 98%, 0% and 0%, respectively.

With `CC(C)CNCc1ccc(-c2cccc(CN(C(=O)CCC3CCCC3)C3CCN(Cc4ccccc4)CC3)c2)cc1.O=C(O)C(F)(F)F`, the Inhibition in test [1] amounted to 100%; in test [2] it was 92%; in test [3], 62%.

Take `Cc1cc(NC(=O)[C@@H](Nc2ccc(C#N)c3ccccc23)C2CCCCC2)ccc1F.O=C(O)C(F)(F)F`: the Inhibition in test [1] was determined as 95%; in test [2], 83%; in test [3] it was 10%.

`Br.COC(=O)c1ccc(CC(C)NCC(O)c2cccc(SC(F)(F)F)c2)cc1` (stereo unspecified): the Inhibition is reported as 96% in test [1], 72% in test [2] and 7% in test [3].

On to `CC[C@H]1CN2CC[C@H]1C[C@H]2[C@H](O)c1cc(-c2ccccc2F)nc2ccc(OC)cc12.Cl`, for which the results for the Inhibition in test [1], in test [2] and in test [3] were 99%, 98% and 13%, respectively.

For the molecule `CN1CC=C(c2c[nH]c3ccc(-c4ccccc4)cc23)CC1`, the figures for the Inhibition in test [1], in test [2] and in test [3] were 93%, 60% and 14%, respectively.

With `COc1cc2c(c(OC)c1OC)C[C@H]1c3c(cc4c(c3-2)OCO4)CCN1C`, the figures for the Inhibition in test [1], in test [2] and in test [3] were 84%, 30% and 7%, respectively.

`CCOC(C(=O)OCC1CCCN1C(C)C)(c1ccccc1)c1ccccc1` (stereo unspecified): the figures for the Inhibition in test [1], in test [2] and in test [3] were 98%, 2% and 0%, respectively.

As for `CN1C(=O)OC[C@@H]1Cc1ccc2[nH]cc(C3=CCN(Cc4ccccc4)CC3)c2c1`, the results for the Inhibition in test [1], in test [2] and in test [3] were 86%, 66% and 4%, respectively.

As to `Br.COc1ccc(CC(C)NCC(O)c2cccc(C(F)(F)F)c2)cc1F` (stereo unspecified), the Inhibition amounted to 91% in test [1], 65% in test [2] and 0% in test [3].

Consider `CCOc1ccc(-c2nc3cc(-c4nc5cc(N6CCN(C)CC6)ccc5[nH]4)ccc3[nH]2)cc1.Cl.O`, for which the values for the Inhibition in test [1], in test [2] and in test [3] were 100%, 99% and 16%, respectively.

Take `COc1ccc(C=CC(=O)NC2CCC(CN3CCC(c4c[nH]c5ccccc45)CC3)CC2)cc1` (stereo unspecified): the Inhibition in test [1] is 100%; in test [2], 61% and 60%; in test [3], 13% and 30%.

Consider `C=Cc1cc(OC)c2c(c1)c(=O)oc1c2cc(OC)c2c(O)ccc([C@H]3O[C@H]([C@H](C)O)[C@H](O)[C@H]3O)c21`, for which the Inhibition was 95% in test [1], 41% in test [2] and 33% in test [3].

Consider `CC[C@H]1CN2CC[C@H]1C[C@H]2[C@H](O)c1cc(N2CCCC(CO)C2)nc2ccc(OC)cc12` (stereo partly specified), for which the Inhibition in test [1] amounted to 100%; in test [2], 99%; in test [3], 11%.
